From PubChem BioAssay (NCATS)
Records with an inconclusive call do not appear. Calls of active or inactive are those of the source. Unless noted, calls come from the whole dose curve; as a rule, active = well fitted curve in the direction sought with a large enough effect; inconclusive = small, poorly fitted or top-dose-only effect, or another doubt; inactive = no such curve, though single readings can be large; an effect the other way counts as inactive or inconclusive.

How the values were obtained:
[1] = NS1 protein of Zika virus - qHTS assay to identify small molecule inhibitors in human HEK 293 cells (AID 1347053); note: series mostly up to about 46 µM; nearly all actives have a fitted effect of over 55% in size
Summary of the method: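 In this cell-based screen, HEK 293 cultures received compound for one hour before Zika MR766 at MOI = 0.5. NS1 was quantified 24 hours later by TR-FRET, normalized to virus-free wells and infected wells.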

[2] = qHTS of pediatric cancer cell lines to identify multiple opportunities for drug repurposing: Primary screen for TC32 cells (AID 1347089); note: nearly all actives have a fitted effect of over 60% in size
Summary of the method: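 Measured quantity: luminescence from CellTiter-Glo, reflecting metabolically active TC32 cells following 48 h of compound. Curves came straight from multi-point titrations, with 8 or 11 points in primary and 11 in confirmatory screening.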

[3] = qHTS of pediatric cancer cell lines to identify multiple opportunities for drug repurposing: Primary screen for DAOY cells (AID 1347090); note: series mostly up to about 46 µM; nearly all actives have a fitted effect of over 55% in size
Summary of the method: (§1)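 Viability measured as metabolically active cells via CellTiter-Glo luminescence following 48 hours of compound exposure, 11-point dilutions in confirmatory testing. 500-1,000 cells/well plated 5 hours before dosing; controls were DMSO and 2.3 µM bortezomib.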

[4] = qHTS of pediatric cancer cell lines to identify multiple opportunities for drug repurposing: Primary screen for SJ-GBM2 cells (AID 1347091)
Summary of the method: as §1

[5] = qHTS of pediatric cancer cell lines to identify multiple opportunities for drug repurposing: Primary screen for A673 cells (AID 1347092); note: nearly all actives have a fitted effect of over 45% in size
Summary of the method: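 Cells are plated, rested 5 h, dosed by pintool, incubated 48 h, then lysed with CellTiter-Glo and read by luminescence. DMSO is the neutral control; bortezomib at 2.3 uM final is the positive control.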

[6] = qHTS of pediatric cancer cell lines to identify multiple opportunities for drug repurposing: Primary screen for SK-N-MC cells (AID 1347093); note: series mostly up to about 46 µM
Summary of the method: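 Metabolically active cells were quantified by ATP-dependent luminescence (CellTiter-Glo, 15 min at room temperature) following 48 h treatment. Cells had been plated at 500-1,000 per well and settled for 5 h beforehand.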

[7] = qHTS of pediatric cancer cell lines to identify multiple opportunities for drug repurposing: Primary screen for BT-37 cells (AID 1347094); note: series mostly up to about 57 µM
Summary of the method: (§2)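 500-1,000 cells/well; 5 h pre-incubation 37 °C/5% CO2; compound pinned; 48 h; CellTiter-Glo, 15 min RT; luminescence. MIPE 11-pt from 0.78 nM, NPC 8-pt from 0.59 nM final. Bortezomib 2.3 µM final as positive control.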

[8] = qHTS of pediatric cancer cell lines to identify multiple opportunities for drug repurposing: Primary screen for NB-EBc1 cells (AID 1347095)
Summary of the method: as §2

[9] = qHTS of pediatric cancer cell lines to identify multiple opportunities for drug repurposing: Primary screen for U-2 OS cells (AID 1347096); note: nearly all actives have a fitted effect of over 50% in size
Summary of the method: (§3)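 Viability after 48 h compound treatment at 37C, 500-1,000 cells/well, read as ATP luminescence with CellTiter-Glo. Primary screens used 11-point (MIPE, 0.78 nM-46 µM) or 8-point (NPC, 0.59 nM-46 µM) final concentrations; follow-up screens used 11-point dilutions.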

[10] = qHTS of pediatric cancer cell lines to identify multiple opportunities for drug repurposing: Primary screen for Saos-2 cells (AID 1347097); note: nearly all actives have a fitted effect of over 40% in size
Summary of the method: as §2

[11] = qHTS of pediatric cancer cell lines to identify multiple opportunities for drug repurposing: Primary screen for SK-N-SH cells (AID 1347098);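 note: DMSO served as neutral control and bortezomib at 2.3 µM as positive control; nearly all actives have a fitted effect of over 65% in size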
Summary of the method: (§4)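 Cells (500-1,000/well) rested 5 h, then received compounds for 48 h; metabolically active cells were measured by CellTiter-Glo luminescence. Final concentrations spanned up to 46 µM (MIPE, 11-point) or 0.59 nM-46 µM (NPC, 8-point) in primary screens, 11-point in follow-ups.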

[12] = qHTS of pediatric cancer cell lines to identify multiple opportunities for drug repurposing: Primary screen for NB1643 cells (AID 1347099); note: nearly all actives have a fitted effect of over 50% in size
Summary of the method: as §2

[13] = qHTS of pediatric cancer cell lines to identify multiple opportunities for drug repurposing: Primary screen for LAN-5 cells (AID 1347100)
Summary of the method: as §3

[14] = qHTS of pediatric cancer cell lines to identify multiple opportunities for drug repurposing: Primary screen for BT-12 cells (AID 1347101); note: nearly all actives have a fitted effect of over 25% in size
Summary of the method: as §4

[15] = target: Atrial natriuretic peptide receptor 1 (Homo sapiens) (UniProt P16066); assay: Natriuretic polypeptide receptor (hNpr1) antagonism - Pilot screen (AID 1347049; calls by dose curve;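 note: agonist-evoked cGMP luminescence read 20 min after hNppA addition; series mostly up to about 58 µM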)
Summary of the method: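 cGMP-sensor HEK293/hNpr1 cells, 1500/well, plated overnight at 37C. 2% GloSensor reagent, 2 h RT. Compound (23 nL pin transfer) 30 min RT, baseline luminescence pre-read. 0.1 nM hNppA, 20 min RT, post-read.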

[16] = target: Atrial natriuretic peptide receptor 2 (Homo sapiens) (UniProt P20594); assay: Natriuretic polypeptide receptor (hNpr2) antagonism - Pilot subtype selectivity assay (AID 1347050; calls by dose curve)
Summary of the method: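 Luminescence from a genetically encoded cGMP luciferase biosensor in hNpr2-expressing HEK293 cells is read before and 20 min after adding 1 nM hNppC. Test compounds, in interplate 1:5 titrations, are added 30-50 min ahead of the agonist.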

[17] = target: T1, Tyrosine-protein phosphatase non-receptor type substrate 1 (Homo sapiens) + Leukocyte surface antigen CD47 (Homo sapiens) (UniProt P78324+Q08722); assay: CD47-SIRPalpha protein protein interaction - LANCE assay qHTS validation (AID 1347057; active = well fitted curve in the direction sought with a large enough effect in the signal ratio, with a control signal flat, not every such curve was filed as active; the % refers to the signal ratio; note: series mostly up to about 38 µM)
Summary of the method: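 Inhibition of soluble CD47/SIRPalpha ectodomain association by titrated compounds, measured as 665/615 nm time-resolved FRET ratio after sequential 30 min room-temperature incubations.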

[18] = target: T1, Tyrosine-protein phosphatase non-receptor type substrate 1 (Homo sapiens) + Leukocyte surface antigen CD47 (Homo sapiens); assay: CD47-SIRPalpha protein protein interaction - HTRF assay qHTS validation (AID 1347058; active = well fitted curve in the direction sought with a large enough effect in the signal ratio, not every such curve was filed as active; the % refers to the signal ratio; note: series mostly up to about 38 µM)
Summary of the method: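 Soluble extracellular domains (6His-CD47, Avi-tag-biotinylated SIRPalpha) in PBS pH 7.4 with 0.05% IGEPAL CA-630. Compounds were preincubated 30 min at RT with CD47 and anti-His-Eu, then SIRPalpha and SAV-XL665 were added. TR-FRET 665/615 ratio.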

[19] = target: T1, Tyrosine-protein phosphatase non-receptor type substrate 1 (Homo sapiens) + Leukocyte surface antigen CD47 (Homo sapiens); assay: CD47-SIRPalpha protein protein interaction - Alpha assay qHTS validation (AID 1347059);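 note: bead proximity luminescence from CD47 binding SIRPalpha after compound preincubation with SIRPalpha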
Summary of the method: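 SIRPalpha-biotin 25 nM + cpd, 30 min RT, dark; add CD47-His 12.5 nM, 30 min; add Ni-NTA/SAV beads 10 ug/mL, 30 min; AlphaScreen. Buffer PBS pH 7.4 + 0.05% IGEPAL CA-630. Non-biotinylated SIRPalpha as control inhibitor.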

[20] = target: Parathyroid hormone/parathyroid hormone-related peptide receptor (Homo sapiens) (UniProt Q03431); assay: qHTS for PTHR1 Agonists: Optimization Screen against the NCGC LOPAC library (AID 1347079);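 note: GloSensor cAMP luminescence in HEK-293 GP2 cells expressing human PTHR1 with IBMX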
Summary of the method: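 HEK-293 GP2 cells, PTHR1 + GloSensor cAMP; 3000 cells/well, o/n. Luciferin + IBMX 0.5mM each (stock), 1 hr 37C. Cpd titration, 1 hr 37C. Lum after 15 min RT. Ctrl M-PTH(1-15) top 10uM.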

Measured: Potency

Sequence of Parathyroid hormone/parathyroid hormone-related peptide receptor (Homo sapiens) (Q03431 whole entry, looked up): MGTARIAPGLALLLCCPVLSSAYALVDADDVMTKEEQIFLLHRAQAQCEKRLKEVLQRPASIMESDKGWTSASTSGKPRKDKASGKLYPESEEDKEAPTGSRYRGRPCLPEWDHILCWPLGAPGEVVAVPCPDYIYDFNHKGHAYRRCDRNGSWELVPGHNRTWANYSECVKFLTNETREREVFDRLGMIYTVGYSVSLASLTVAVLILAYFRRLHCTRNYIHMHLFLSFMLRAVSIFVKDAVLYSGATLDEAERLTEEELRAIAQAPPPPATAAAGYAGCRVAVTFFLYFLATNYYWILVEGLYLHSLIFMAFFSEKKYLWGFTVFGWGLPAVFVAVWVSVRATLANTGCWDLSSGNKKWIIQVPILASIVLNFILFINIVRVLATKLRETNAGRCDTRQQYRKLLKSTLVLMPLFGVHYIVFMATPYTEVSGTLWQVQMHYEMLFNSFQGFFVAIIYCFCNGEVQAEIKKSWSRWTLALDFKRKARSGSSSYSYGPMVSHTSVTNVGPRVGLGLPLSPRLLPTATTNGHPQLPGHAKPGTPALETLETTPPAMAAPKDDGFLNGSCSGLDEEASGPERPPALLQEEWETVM
T1 sequence (P78324 whole entry, looked up, the tested form may be a part): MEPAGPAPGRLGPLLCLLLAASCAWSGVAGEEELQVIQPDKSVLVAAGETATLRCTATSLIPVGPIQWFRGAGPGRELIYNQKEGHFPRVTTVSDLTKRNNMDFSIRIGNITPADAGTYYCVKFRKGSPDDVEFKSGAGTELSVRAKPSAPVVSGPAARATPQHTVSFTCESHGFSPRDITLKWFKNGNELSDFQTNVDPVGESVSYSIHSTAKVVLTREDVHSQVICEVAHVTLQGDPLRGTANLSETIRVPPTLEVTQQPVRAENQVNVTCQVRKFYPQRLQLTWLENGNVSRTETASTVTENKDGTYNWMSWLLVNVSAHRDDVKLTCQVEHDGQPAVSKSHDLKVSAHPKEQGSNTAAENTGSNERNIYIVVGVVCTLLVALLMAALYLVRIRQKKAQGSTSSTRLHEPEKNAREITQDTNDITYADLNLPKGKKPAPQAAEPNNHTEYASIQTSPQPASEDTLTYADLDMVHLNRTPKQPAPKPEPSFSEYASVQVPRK
T1 sequence (Q08722 whole entry, looked up, the tested form may be a part): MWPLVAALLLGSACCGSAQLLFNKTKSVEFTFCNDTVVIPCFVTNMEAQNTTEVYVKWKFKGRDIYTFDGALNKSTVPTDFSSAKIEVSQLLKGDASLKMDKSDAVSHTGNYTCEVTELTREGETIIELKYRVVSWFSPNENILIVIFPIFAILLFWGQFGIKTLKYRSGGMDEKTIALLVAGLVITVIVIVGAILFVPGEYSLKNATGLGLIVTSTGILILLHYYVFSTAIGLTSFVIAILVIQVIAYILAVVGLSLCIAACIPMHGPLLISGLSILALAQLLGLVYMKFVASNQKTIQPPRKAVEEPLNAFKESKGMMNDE
Sequence of Atrial natriuretic peptide receptor 1 (Homo sapiens) (P16066 whole entry, looked up): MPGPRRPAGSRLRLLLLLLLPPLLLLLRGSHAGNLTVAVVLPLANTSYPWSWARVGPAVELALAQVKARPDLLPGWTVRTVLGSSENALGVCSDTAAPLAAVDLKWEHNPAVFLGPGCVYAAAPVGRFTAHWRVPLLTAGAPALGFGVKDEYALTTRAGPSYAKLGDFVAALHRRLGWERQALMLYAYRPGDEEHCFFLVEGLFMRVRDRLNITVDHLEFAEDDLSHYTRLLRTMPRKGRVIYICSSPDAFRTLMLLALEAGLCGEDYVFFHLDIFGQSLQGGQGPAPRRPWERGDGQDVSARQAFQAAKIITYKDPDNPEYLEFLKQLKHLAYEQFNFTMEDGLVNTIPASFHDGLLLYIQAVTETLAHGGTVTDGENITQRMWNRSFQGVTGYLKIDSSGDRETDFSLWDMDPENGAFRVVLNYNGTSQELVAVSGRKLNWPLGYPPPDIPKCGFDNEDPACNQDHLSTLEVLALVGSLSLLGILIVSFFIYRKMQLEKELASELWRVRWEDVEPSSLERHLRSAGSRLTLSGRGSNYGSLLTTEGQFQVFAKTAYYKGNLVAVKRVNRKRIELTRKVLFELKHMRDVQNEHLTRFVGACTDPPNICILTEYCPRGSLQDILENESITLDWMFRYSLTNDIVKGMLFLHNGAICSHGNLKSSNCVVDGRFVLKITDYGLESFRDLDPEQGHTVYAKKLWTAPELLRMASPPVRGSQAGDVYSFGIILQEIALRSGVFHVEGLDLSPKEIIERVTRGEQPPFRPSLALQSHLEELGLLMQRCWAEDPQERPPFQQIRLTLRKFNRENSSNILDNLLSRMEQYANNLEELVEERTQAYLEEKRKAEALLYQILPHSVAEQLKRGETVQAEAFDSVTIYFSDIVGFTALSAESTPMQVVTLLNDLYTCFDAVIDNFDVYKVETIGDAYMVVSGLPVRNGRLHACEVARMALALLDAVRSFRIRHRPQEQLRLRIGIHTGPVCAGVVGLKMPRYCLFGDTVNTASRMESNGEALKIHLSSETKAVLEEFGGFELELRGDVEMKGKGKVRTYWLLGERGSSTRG
Sequence of Atrial natriuretic peptide receptor 2 (Homo sapiens) (P20594 whole entry, looked up): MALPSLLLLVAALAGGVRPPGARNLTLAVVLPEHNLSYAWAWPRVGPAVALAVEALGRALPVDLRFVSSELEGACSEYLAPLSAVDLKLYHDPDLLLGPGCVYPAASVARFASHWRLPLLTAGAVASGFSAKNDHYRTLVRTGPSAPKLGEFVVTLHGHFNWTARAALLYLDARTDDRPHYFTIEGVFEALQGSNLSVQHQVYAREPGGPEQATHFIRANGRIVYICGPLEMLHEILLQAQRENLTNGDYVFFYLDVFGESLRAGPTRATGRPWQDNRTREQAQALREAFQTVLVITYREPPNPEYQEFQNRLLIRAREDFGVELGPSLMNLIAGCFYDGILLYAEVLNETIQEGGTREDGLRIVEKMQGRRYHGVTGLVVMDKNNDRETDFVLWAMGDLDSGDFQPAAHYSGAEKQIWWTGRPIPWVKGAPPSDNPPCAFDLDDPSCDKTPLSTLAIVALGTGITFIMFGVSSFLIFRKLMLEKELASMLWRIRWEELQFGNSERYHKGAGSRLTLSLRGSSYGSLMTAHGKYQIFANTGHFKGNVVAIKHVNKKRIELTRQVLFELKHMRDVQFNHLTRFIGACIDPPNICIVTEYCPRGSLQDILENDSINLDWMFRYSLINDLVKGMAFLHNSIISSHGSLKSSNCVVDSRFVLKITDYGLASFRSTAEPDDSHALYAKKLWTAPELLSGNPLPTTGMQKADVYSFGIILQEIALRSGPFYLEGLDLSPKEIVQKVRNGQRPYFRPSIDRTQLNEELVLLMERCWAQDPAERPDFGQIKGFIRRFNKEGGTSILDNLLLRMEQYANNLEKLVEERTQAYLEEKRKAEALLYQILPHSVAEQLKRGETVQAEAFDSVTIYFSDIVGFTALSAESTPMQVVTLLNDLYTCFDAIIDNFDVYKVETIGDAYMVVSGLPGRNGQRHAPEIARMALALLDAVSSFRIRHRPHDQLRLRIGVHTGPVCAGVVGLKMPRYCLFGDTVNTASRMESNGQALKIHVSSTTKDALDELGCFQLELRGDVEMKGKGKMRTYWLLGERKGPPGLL

CCc1cc(Cl)c(OC)c(C(=O)NC[C@@H]2CCCN2CC)c1O
not listed: [15] | [16] | [17] | [18] | [19] | [20]
inactive: all other assays above

C/C=C/c1ccc(O)c(OC)c1
not listed: [15] | [16] | [17] | [18] | [19] | [20]
inactive: all other assays above

CCCCCCCCCCCCCCCCO
not listed: [15] | [16] | [17] | [18] | [19] | [20]
inactive: all other assays above

CC(C)(C)NCC(O)COc1cccc2c1C[C@H](O)[C@H](O)C2 (some centres undefined)
not listed: [15] | [16] | [17] | [18] | [19] | [20]
inactive: all other assays above

COc1ccc(CN(CCN(C)C)c2ncccn2)cc1
not listed: [15] | [16] | [17] | [18] | [19] | [20]
inactive: all other assays above

O=C(Nc1cccc(C2=NCCN2)c1)Nc1cccc(C2=NCCN2)c1
not listed: [14] | [15] | [16] | [17] | [18] | [19] | [20]
inactive: all other assays above

Nc1ccc(S(=O)(=O)Nc2cnc3ccccc3n2)cc1
not listed: [15] | [16] | [17] | [18] | [19] | [20]
inactive: all other assays above

CC(=O)NC(=O)c1ccccc1O
not listed: [15] | [16] | [17] | [18] | [19] | [20]
inactive: all other assays above

O=C(O)Cc1csc(-c2ccc(Cl)cc2)n1
not listed: [15] | [16] | [17] | [18] | [19] | [20]
inactive: all other assays above

CC(C)(C)NC[C@H](O)COc1nsnc1N1CCOCC1
inactive: all assays above

CN=C(N)NCCC[C@H](N)C(=O)O
inactive: [15] | [16] | [1] | [17] | [18] | [19] | [20]

CN(C)CCOC(c1ccc(Cl)cc1)c1ccccn1 (centres undefined)
not listed: [14] | [15] | [16] | [17] | [18] | [19] | [20]
inactive: all other assays above

CCOC(=O)[C@H](CCc1ccccc1)N[C@@H](C)C(=O)N1[C@H](C(=O)O)C[C@H]2CCCC[C@@H]21
inactive: [15] | [16] | [1] | [17] | [18] | [19] | [20]

C=CCN1CCc2nc(N)sc2CC1
not listed: [15] | [16] | [17] | [18] | [19] | [20]
inactive: all other assays above

CC(C)CCCC(C)N (centres undefined)
not listed: [15] | [16] | [17] | [18] | [19] | [20]
inactive: all other assays above

N#C/C(=C1\SCC(c2ccccc2Cl)S1)n1ccnc1 (centres undefined)
not listed: [15] | [16] | [17] | [18] | [19] | [20]
inactive: all other assays above

CC1=C(C(=O)O)N2C(=O)[C@@H](NC(=O)[C@H](N)c3ccccc3)[C@H]2SC1
not listed: [15] | [16] | [17] | [18] | [19] | [20]
inactive: all other assays above

O=C1OC2(c3ccccc31)c1cc(Br)c(O)c(Br)c1Oc1c2cc(Br)c(O)c1Br
inactive: [1] | [2] | [3] | [4] | [5] | [7] | [8] | [9] | [12] | [13] | [14]
